Source: PubChem BioAssay (NCI)
About 83,000 compounds went through this panel and 20% of them were active in at least one assay; those are over-represented in the sample as a whole.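 Note: values are percent growth. 100 is the growth of untreated cells, values between 100 and 0 indicate rising inhibition; between -100 and 0 indicates cell death.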 Active and inactive are the calls of the source. How the source made its calls: active means growth percent below 10; inactive means the rest.

system: MDA-MB-468 breast; experiment: NCI-60 one-dose screen, 48 h (100 = growth as untreated, 0 = no growth, -100 = all killed); conditions: 10 µM unless noted

| SMILES | growth |
| --- | --- |
| COc1ccc(CNC(=O)C(=O)[C@H](Cc2ccccc2)NC(=O)c2[nH]c3ccccc3c(=O)c2C)cc1 | 98.4% (inactive) |
| CSCCCNC(=O)c1ccc2c(c1)/C(=C/c1[nH]c(C)cc1C)C(=O)N2 | 42.7% (inactive) |
| COc1ccc(-c2csc(NC(=O)CO[N+](=O)[O-])n2)cc1 | 113% (inactive) |
| COc1cc(C2C=C(c3ccc(Cl)c(Cl)c3)N=C3SC(C)=CN32)cc(OC)c1OC (centres undefined) | 62.5% (inactive) |
